SMILES strings stand for the structures. Out of some 410,000 compounds screened, about 18,000 (4.4%) were called active. Inconclusive results (about 7%) are left out. Rule as the data show it: active = activity change below about -60%; inconclusive = no clear call, values can overlap the other calls; inactive = above about -39%. Many of the other results were omitted from the sample, so actives are more common in it than they were.
% is scaled to controls: 0 for no effect and ±100 for the full control effect.

This experiment in a line: qHTS Assay for inhibitors of the human cytomegalovirus (HCMV). Conditions: HFF cells, HCMV-luciferase reporter, 72 h; at 57.5 µM; stronger effect = lower value. Put shortly:
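Two compound doses tested in HFFs infected with HCMV-luciferase, MOI 1 PFU/cell, 72 h at 37C. Lysate luminescence read with OneGlo; data normalized against buffer-only and 10uM Salinomycin inhibitor controls.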
(qHTS replaces the single test concentration by a dilution series.)
In the case of `O=c1[nH]c(-c2ccccc2)cn1C1CCN(Cc2ccc(-c3nc4ccc(F)cc4nc3-c3ccccc3)cc2)CC1`, the activity change, negative = inhibition was 54.8% (inactive).

As for `COc1ccccc1NC(=O)C1CCN(C(=O)c2ccc(C(C)(C)C)cc2)CC1`, the activity change, negative = inhibition was 28.4% (inactive). On to `CC(=O)N1CCCc2ccc(NS(=O)(=O)c3ccc(F)cc3F)cc21`, for which the activity change, negative = inhibition was 51.5% (inactive). In the case of `COc1ccc(S(=O)(=O)NNC(=O)Nc2ccc(C)cc2)c(OC)c1`, the activity change, negative = inhibition is -7.23% (inactive).

In the case of `COc1cc(Cl)c(NC(=O)CC(C)S(=O)(=O)c2cc3c(cc2C)NC(=O)CO3)c(OC)c1` (stereo not given), the activity change, negative = inhibition was -4.28% (inactive).

With `COc1cc(NC(=O)c2noc3c2CSc2ccccc2-3)cc(OC)c1OC`, the activity change, negative = inhibition was 40.1% (inactive). Take `CCOC(=O)C(O)(c1ccc(NC(=O)c2ccco2)c(OC)c1)C(F)(F)F` (stereo not given): the activity change, negative = inhibition was 8.29% (inactive). The figure for `O=C(CCCC(=O)N(CC(=O)NC1CCCC1)Cc1ccccc1Cl)Nc1ccccn1` is -99.6% (active); for `Cc1ccc(C(=O)CSc2nc(-c3ccccc3)nc3c2CCCC3)c(C)c1` it is 2.92% (inactive).

As for `OCCN1CCN(c2ncnc3c2ncn3[C@H]2CN(Cc3ccco3)C[C@@H](CO)O2)CC1`, the activity change, negative = inhibition is -21.8% (inactive). For the molecule `Cc1cc(C)cc(-n2c(SCC(=O)NCC3CCCO3)nc3c([nH]c4ccccc43)c2=O)c1` (stereo not given), the activity change, negative = inhibition is 10.8% (inactive). The same measure for `COc1ccc(C(=O)Nc2nc(-c3ccc(S(=O)(=O)N4CCOCC4)cc3)cs2)cc1`: -98.4% (active). The figure for `CC(=O)N1CCC(N(C(=O)Nc2ccc(Cl)cc2)C(C)C)CC1` is -34.8% (inactive); for `O=C(C1CCCN(S(=O)(=O)c2cccc3nonc23)C1)N1CCN(c2ccccc2F)CC1` (stereo not given) it is 6.66% (inactive). The figure for `O=S(=O)(c1ccc(Br)c2ccccc12)N1CCOCC1` is -15% (inactive); for `CCS(=O)(=O)c1ncc(N(Cc2ccc(F)cc2)Cc2ccco2)c(C(=O)Nc2cc(C)ccc2C)n1` it is -29.7% (inactive); for `CCN(C(=O)c1ccc(Br)cc1)c1ccccc1` it is 7.23% (inactive).

On to `CCOC(=O)c1c(S(=O)(=O)N2CCCC(C(=O)NCc3cccc(C)c3)C2)c(C)n(C)c1C` (stereo not given), for which the activity change, negative = inhibition is -0.309% (inactive).

`Cn1nc(-c2ccccc2)c(-c2ccccc2)c(C(=O)Nc2ccc(S(N)(=O)=O)cc2)c1=O`: the activity change, negative = inhibition is 6.63% (inactive). For the molecule `Cc1cc(C)c(NC(=O)CN2CCCCCC2)c(C)c1`, the activity change, negative = inhibition is -39.4% (inactive). Consider `COc1ccc(Cn2c(=O)sc3ccccc32)cc1OC`, for which the activity change, negative = inhibition is -99.8% (active). The same measure for `COc1cccc(CNC(=O)C2CCN(S(=O)(=O)c3ccc4c(ccn4C)c3)CC2)c1`: 16.9% (inactive). As for `O=C(CSc1nccn1C1CCCC1)Nc1cc(C(F)(F)F)ccc1Cl`, the activity change, negative = inhibition was -87.5% (active). Take `Cc1nn(-c2nc(-c3ccccc3)cc(C(F)(F)F)n2)c(C)c1Cl`: the activity change, negative = inhibition was -14.9% (inactive). Turning to `C/C(=N/NC(=O)CSc1ccccn1)c1ccc([N+](=O)[O-])cc1`, the activity change, negative = inhibition was 21.4% (inactive).

For the molecule `CSc1nc(=O)c2c(n1C)NC(=O)CC2c1ccccc1OC(C)C` (stereo not given), the activity change, negative = inhibition was -11% (inactive). As for `COc1ccc(N2CCN(C(=O)CCSCc3ccccc3F)CC2)cc1`, the activity change, negative = inhibition is -16.4% (inactive).

In the case of `CN(Cc1ccccc1)C(=O)c1cn(C)c2ccc(S(=O)(=O)N3CCCCC3)cc2c1=O`, the activity change, negative = inhibition is -4.78% (inactive). The same measure for `COc1ccc(-c2nc(CN3CCC(C(=O)NCc4ccccc4)CC3)c(C)o2)cc1OC`: 1.58% (inactive); for `CCc1cc2c(NC3CCCC3)ncnc2s1`: -76.1% (active). For the molecule `O=c1c2ccccc2nc2n1C(CSCc1cccc(C(F)(F)F)c1)CS2` (stereo not given), the activity change, negative = inhibition was -67.5% (active).

For `Cc1nc2ccccc2nc(=O)c1NNc1ccc([N+](=O)[O-])cc1`, the activity change, negative = inhibition is 4.07% (inactive).

With `O=C(O)c1ccc(OCC2CCCO2)cc1` (stereo not given), the activity change, negative = inhibition was 63.5% (inactive). As to `O=[N+]([O-])c1ccc(NCCCO)c(C(F)(F)F)c1`, the activity change, negative = inhibition is -8.02% (inactive). The figure for `COc1ccc(C(=O)/C=C/c2cccnc2)c(OC)c1` is -71.6% (active); for `C[C@H]1Cn2cnc(C(=O)N[C@@H](Cc3c[nH]c4ccccc34)C(=O)OC(C)(C)C)c2C(=O)N1` it is 16% (inactive); for `Cc1ccc(NC(=O)c2ccc(S(=O)(=O)NCC3CCCO3)cc2)cc1C` (stereo not given) it is 0.647% (inactive). With `Cc1ccc(S(=O)(=O)NCc2nc3nc(C)cc(C)n3n2)cc1`, the activity change, negative = inhibition is 14.6% (inactive). The same measure for `COc1cccc(NC(=O)C(=O)NCC(c2ccc3c(c2)OCO3)N2CCN(C)CC2)c1` (stereo not given): 44% (inactive); for `CCCCC(O)(CCCC)C(=O)NN(C(=O)CCl)c1ccccc1`: -94.6% (active); for `Cc1ccccc1N1CC(C(=O)Nc2ccc3c(c2)OCO3)CC1=O` (stereo not given): 31.2% (inactive). Consider `CCC(=O)N1CCc2cc(Br)c(S(=O)(=O)NCCN3CCCCC3CC)cc21` (stereo not given), for which the activity change, negative = inhibition was -8.58% (inactive). The same measure for `Cn1c(=O)c2c(nc(Oc3ccc(C#N)cc3)n2Cc2ccc(Cl)cc2Cl)n(C)c1=O`: -9.46% (inactive); for `COC(=O)[C@@H]1CCCN1C(=O)c1cc(COc2cccc3cccnc23)on1`: -61.4% (active).

As for `O=C(Cn1nc(Cc2cccnc2)c2ccccc2c1=O)NCC1CCCO1` (stereo not given), the activity change, negative = inhibition is -1.61% (inactive). The same measure for `NC(=O)C1CCN(C(=O)CC2C(=O)NCCN2Cc2cccc(Oc3ccccc3)c2)CC1` (stereo not given): -38.9% (inactive). Regarding `CCOc1ccccc1-n1c(SCC(=O)NCc2ccco2)nnc1-c1ccncc1`, the activity change, negative = inhibition was 24.1% (inactive). The same measure for `O=C(Nc1nnc(S(=O)(=O)N2CCCc3ccccc32)s1)c1cccc(F)c1`: -22.4% (inactive); for `COc1cccc(N2CC(NS(=O)(=O)c3ccc(Cl)cc3)CC2=O)c1` (stereo not given): -10.8% (inactive). The figure for `CCOc1cccc(SCc2noc(C(=O)NC(C)C)c2C(=O)O)c1` is -61.6% (active). As to `O=C(COC(=O)c1cc(S(=O)(=O)N2CCOCC2)ccc1F)NC1CC1`, the activity change, negative = inhibition was -20.2% (inactive). The same measure for `NC(=O)CSc1nc2c(oc3ccccc32)c(=O)n1Cc1ccccc1`: -22.4% (inactive); for `Fc1ccccc1OCCCCn1cncn1`: -9.84% (inactive); for `CCOC(=O)c1oc2ccc(S(=O)(=O)n3nc(-c4ccccc4OC)cc3N)cc2c1C`: 0.413% (inactive). The figure for `CC(OC(=O)/C=C/c1ccccc1)C(=O)Nc1ccc(C(N)=O)cc1` (stereo not given) is -26.6% (inactive); for `O=C(NCc1ccncc1)C(=O)NCc1ccco1` it is -17.8% (inactive). The figure for `Cc1ccc(C(=O)C[n+]2cc(-c3ccccc3)n3c2CCCCC3)cc1` is -92.1% (active); for `COc1ccc(CNS(=O)(=O)c2cc(Br)ccc2Br)cc1` it is -5.85% (inactive); for `CCS(=O)(=O)c1nc(S(=O)(=O)c2ccc(C)cc2)c(NCc2ccc(Cl)cc2)s1` it is -5.88% (inactive).

On to `COc1cc2nc(NCC(C)c3ccccc3)n3nc(-c4ccccc4)nc3c2cc1OC` (stereo not given), for which the activity change, negative = inhibition was 5.32% (inactive). Regarding `COc1ccc(OC)c(NC(=O)CSC2=Nc3ccccc3C3=NC(CC(=O)NCCc4ccccc4)C(=O)N23)c1` (stereo not given), the activity change, negative = inhibition is 3.26% (inactive). For `COc1ccc(NC(=O)C2CCC(CNS(=O)(=O)c3csc(C(N)=O)c3)CC2)cc1OC` (stereo not given), the activity change, negative = inhibition is -65.3% (active).

Take `Cc1ccc(NC(=O)C(=O)NCC(c2cccnc2)N2CCOCC2)cc1` (stereo not given): the activity change, negative = inhibition is -12.5% (inactive). The figure for `NC(=O)c1ncc(C(F)(F)F)cc1Oc1ccc(F)cc1` is 0.451% (inactive); for `COc1cccc(-c2cc3nc(NCc4ccccc4OC)n(C)c(=O)c3s2)c1` it is -13.2% (inactive). The figure for `COC(=O)CN1C(=O)CSc2ccc(S(=O)(=O)Nc3cc(C)ccc3C)cc21` is -71.2% (active). Take `CCOc1ccc(NC(=O)CSc2nc3ccccc3c(=O)n2Cc2cccs2)cc1`: the activity change, negative = inhibition was -62.8% (active). As for `COc1ccc(OCc2n[nH]c(=S)n2N)cc1`, the activity change, negative = inhibition is 39.1% (inactive). Turning to `COc1ccc(Nc2cc(C)nc(-n3nc(C)cc3C)n2)cc1`, the activity change, negative = inhibition was -84.3% (active). As to `Cc1cc(=O)oc2cc(OCC3CC(c4ccccc4Cl)=NO3)ccc12` (stereo not given), the activity change, negative = inhibition is -90.9% (active). `Cc1ccc(NC(=O)c2ccc(Cl)nc2)cc1S(=O)(=O)N1CCOCC1`: the activity change, negative = inhibition was -8.05% (inactive). For the molecule `CNC(=O)/C(=C\C=C\c1ccccc1)NC(=O)c1ccc([N+](=O)[O-])cc1`, the activity change, negative = inhibition was 45.3% (inactive). The same measure for `COc1ccc(N2CC(C(=O)NCCN3C(=O)S/C(=C\c4cccnc4)C3=O)CC2=O)c(OC)c1` (stereo not given): 24.9% (inactive); for `CC(=O)OC[C@@H]1CN(Cc2ccccc2)C[C@H](n2cnc3c(NCc4ccco4)ncnc32)O1`: -0.673% (inactive).

For the molecule `CCc1ccc(-n2nc(C)c3c(C)cc(=O)n(CC(=O)Nc4ccc(F)cc4C)c32)cc1`, the activity change, negative = inhibition is 5.24% (inactive). As to `CCOC(=O)Nc1ccc2c(c1)N(C(=O)CN1CCN3CCCC3C1)c1ccccc1CC2` (stereo not given), the activity change, negative = inhibition is 74.9% (inactive). For `Nc1[nH]c(C(=O)c2ccccc2)c(-c2ccncc2)c1C(=O)NCc1cccc2ccccc12`, the activity change, negative = inhibition was -19.1% (inactive). The figure for `CCCNC(=O)c1onc(CSc2ccc(F)cc2)c1C(=O)NC(C)C` is -14.5% (inactive). The figure for `O=C(CNC(=O)c1ccco1)OCC(=O)c1ccccc1` is 49.6% (inactive); for `N#CC(C#N)=CN=c1ccn(Cc2ccc(Cl)cc2Cl)cc1` it is -94.3% (active).

For `COc1cc(CN(CC2CCCO2)C(=O)c2ccccc2F)cc(OC)c1OC` (stereo not given), the activity change, negative = inhibition is -11.3% (inactive). The same measure for `O=C(Nc1ccccc1N1CCCCC1)c1ccc2nccnc2c1`: -62.2% (active); for `O=C(NCCN1CCN(Cc2ccccc2)CC1)c1cc2c(=O)[nH]c3ccccc3c2s1`: -8.01% (inactive). For the molecule `COc1cn(CC(=O)Nc2cccc(C)c2C)c(CN2CCCCC2)cc1=O`, the activity change, negative = inhibition is 6.56% (inactive). The same measure for `CCCS(=O)(=O)Nc1cccc(-c2cn3ccsc3n2)c1`: -0.309% (inactive). The figure for `COc1ccc(/C=N/Nc2ccccc2C(=O)O)cc1` is -64.5% (active); for `COc1ccc(CCN2C(=O)N(c3cccc(OC)c3)C(=O)C2CC(=O)Nc2ccccc2)cc1` (stereo not given) it is 30.6% (inactive); for `O=C(CSc1ncc(S(=O)(=O)c2ccc(Br)cc2)c(=O)[nH]1)Nc1ccc2c(c1)OCCO2` it is 3.97% (inactive).

Regarding `COCCn1c(CCC(=O)Nc2cc(C)ccc2C)nc2cccnc21`, the activity change, negative = inhibition is 5.25% (inactive). Turning to `COc1ccc(C(=O)N(Cc2ccccc2)c2ccc(C)cc2)cc1S(=O)(=O)N1CCOCC1`, the activity change, negative = inhibition is -15.2% (inactive).

The values above are taken from PubChem BioAssay AID1259415 (National Center for Advancing Translational Sciences (NCATS), 2018).
